# According to ChEMBL document CHEMBL3988442, “University of Dundee, Small-Polar-MMV Screening Library” (2021):
# In all, about 67,000 compounds went through this assay and about 300 (0.45%) showed an effect of 50% or more. For the sample, strong results were picked, then their nearest neighbours and some compounds at random.
# Biological target: Polyketide synthase Pks13 (Mycobacterium tuberculosis (strain ATCC 25618 / H37Rv)) (UniProt I6X8D2)
# Assay: Mycobacterium tuberculosis Polyketide synthase 13 Thioesterase (PKS13)
# Format: functional
# Parameters: scale not given: in the data most compounds retested in dose-response had high values
# Details: 30 µM
# Chain of Polyketide synthase Pks13 (Mycobacterium tuberculosis (strain ATCC 25618 / H37Rv)) (I6X8D2 whole entry): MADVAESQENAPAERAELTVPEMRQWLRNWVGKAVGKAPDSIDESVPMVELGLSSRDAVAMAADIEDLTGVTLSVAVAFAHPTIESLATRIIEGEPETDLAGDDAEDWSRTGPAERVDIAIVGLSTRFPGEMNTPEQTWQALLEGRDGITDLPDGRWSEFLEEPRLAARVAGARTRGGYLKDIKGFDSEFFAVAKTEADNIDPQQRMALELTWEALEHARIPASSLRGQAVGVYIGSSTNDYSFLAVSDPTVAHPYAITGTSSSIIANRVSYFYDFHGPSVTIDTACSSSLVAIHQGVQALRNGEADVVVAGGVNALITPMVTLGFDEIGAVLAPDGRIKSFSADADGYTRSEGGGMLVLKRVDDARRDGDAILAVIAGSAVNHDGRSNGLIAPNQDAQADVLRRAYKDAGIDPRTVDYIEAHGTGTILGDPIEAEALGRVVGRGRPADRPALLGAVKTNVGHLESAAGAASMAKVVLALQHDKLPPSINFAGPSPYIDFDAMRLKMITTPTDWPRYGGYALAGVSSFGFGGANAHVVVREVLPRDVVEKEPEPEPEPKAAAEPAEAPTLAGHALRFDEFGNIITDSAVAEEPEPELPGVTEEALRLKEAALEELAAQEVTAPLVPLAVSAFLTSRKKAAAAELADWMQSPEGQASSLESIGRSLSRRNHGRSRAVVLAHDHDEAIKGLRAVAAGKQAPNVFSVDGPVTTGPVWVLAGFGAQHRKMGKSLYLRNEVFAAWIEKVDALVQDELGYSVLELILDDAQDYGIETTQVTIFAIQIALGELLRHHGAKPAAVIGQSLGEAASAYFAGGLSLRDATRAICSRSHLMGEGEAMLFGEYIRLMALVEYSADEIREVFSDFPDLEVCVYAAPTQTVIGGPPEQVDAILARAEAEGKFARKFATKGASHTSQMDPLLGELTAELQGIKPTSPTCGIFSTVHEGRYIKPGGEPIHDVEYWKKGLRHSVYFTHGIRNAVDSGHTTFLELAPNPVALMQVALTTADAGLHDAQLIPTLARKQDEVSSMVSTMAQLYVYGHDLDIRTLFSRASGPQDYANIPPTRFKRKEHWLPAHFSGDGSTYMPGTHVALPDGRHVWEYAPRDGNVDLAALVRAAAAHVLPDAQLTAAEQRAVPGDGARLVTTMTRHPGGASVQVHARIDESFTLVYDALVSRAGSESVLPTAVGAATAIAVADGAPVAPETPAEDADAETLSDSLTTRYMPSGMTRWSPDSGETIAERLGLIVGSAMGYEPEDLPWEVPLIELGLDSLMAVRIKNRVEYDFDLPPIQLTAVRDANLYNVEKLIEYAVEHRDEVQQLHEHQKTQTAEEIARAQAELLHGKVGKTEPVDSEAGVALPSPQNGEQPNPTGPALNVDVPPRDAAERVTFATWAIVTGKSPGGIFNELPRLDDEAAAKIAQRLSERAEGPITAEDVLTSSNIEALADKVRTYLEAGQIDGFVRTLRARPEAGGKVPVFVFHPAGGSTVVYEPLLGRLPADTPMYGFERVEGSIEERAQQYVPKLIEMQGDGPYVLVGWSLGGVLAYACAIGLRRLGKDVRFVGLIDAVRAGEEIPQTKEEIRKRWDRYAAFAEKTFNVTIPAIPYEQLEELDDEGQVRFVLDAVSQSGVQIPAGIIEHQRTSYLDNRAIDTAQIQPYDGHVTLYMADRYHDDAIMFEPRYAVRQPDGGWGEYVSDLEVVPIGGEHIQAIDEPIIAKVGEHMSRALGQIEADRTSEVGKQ
row,Structure (SMILES),Percent Effect [%]
1,O=C(c1ccc(-n2ccnc2)cc1)N1CCN(c2cnccn2)CC1,64.5
2,CCS(=O)(=O)CCN1CCC(N(C)Cc2noc(C(C)C)n2)C1 (stereo unspecified),-4.58
3,Cc1noc(C)c1CCC(=O)NCC1(O)CCN(c2ccccn2)C1 (stereo unspecified),1.81
4,O=C(COCC1CC[C@H]2[C@H](CCN2c2ncccn2)O1)N1CCCC1 (stereo partly specified),9.91
5,CN1CC2(CCCN(Cc3nnc(-c4ccco4)o3)CC2)OC1=O (stereo unspecified),62.4
6,CCc1[nH]c2c(CNc3cc(C)nc(NC)n3)cc(C)cc2c1C,5.91
7,N#Cc1ccc(C(=O)O)nc1/C=C/c1cccc(F)c1,-26.4
8,CC(C)(NC(=O)c1ccc(-c2ccc(F)cc2)s1)C(N)=O,-17.8
9,Cc1noc([C@@H]2C[C@H]3OCC[C@H]3N(S(=O)(=O)c3cccnc3)C2)n1,56.3
10,O=C(CC[C@@H]1CCCN2CCCC[C@H]12)NCCc1nc(O)cc(O)n1,-3.34
11,CC(C)(O)CCc1cccc(C(=O)N[C@@H](CO)C(N)=O)c1,10.3
12,CCS(=O)(=O)N1C[C@H](c2nc(C)no2)C[C@H]2OCC[C@H]21,5.36
13,O=C(c1ccco1)N1C[C@@H]2CCN(c3cccnc3)C[C@@H]2C1,18.9
14,COC(=O)CNC(=O)Cn1ccc2cccc(OC)c21,-29.2
15,O=C(Nc1cccnc1)[C@H]1COC[C@H]2CN(C3CCCC3)C[C@H]21,-10.2
16,Cc1nc[nH]c1CN1CCN(C(=O)c2cccs2)[C@H]2CS(=O)(=O)C[C@H]21,-7.55
17,O=S(=O)(c1ccccc1)N1C[C@@H]2COC[C@]2(CN2CCOCC2)C1,27.2
18,Cc1noc(C)c1CN1C(=O)[C@H]2CC[C@@H]1CN(Cc1cccnc1N)C2,-20
19,CC(=O)N1N=C(c2ccco2)OC1C(=O)NCC(C)C (stereo unspecified),52.5
20,C1CCN(CCO[C@@H]2CC[C@H]3[C@H]2OCCN3CC2CCOCC2)C1,-4.73
21,COc1ccc(C(C)Nc2cnn(C)c(=O)c2Cl)cc1OC (stereo unspecified),2.82
22,O=C(c1cc2cc(F)ccc2[nH]1)N1CCC(Nc2ccc(F)cc2)CC1,70.6
23,COc1ccc2nc(C3CC3)cc(C(=O)NCc3noc(C)n3)c2c1,83.5

row,Structure (SMILES),Percent Effect [%]
1,CC1CCN(S(=O)(=O)c2cccn(CC(=O)NC(C)(C)C)c2=O)CC1,-9.8
2,Cc1ccc(C)c(-n2ncc(C(=O)NCC3COC(C)(C)O3)c2N)c1 (stereo unspecified),66.6
3,CN1CCS(=O)(=O)[C@@H]2CCN(C(=O)c3ccccc3)CC[C@@H]21,-9.08
4,COc1ccc2[nH]cc(-c3ccnc(N4CCC(C)CC4)n3)c2c1,71.9
5,CCC(CC)C(=O)n1ccn(S(=O)(=O)c2ccc(C)cc2)c1=O,69.1
6,Cc1c(C(=O)N2CCC2)nnn1-c1ccc2ncccc2c1,-7.58
7,COc1ccc2[nH]cc(-c3ccnc(NC4CCCC4)n3)c2c1,18.6
8,Cc1cccc(CN2C[C@@H]3COC[C@]3(CNC(=O)N3CCCC3)C2)n1,-7.01
9,O=C(C[C@H]1[C@H]2CN(c3ncccn3)C[C@@H]12)Nc1cccnc1,-4.86
10,CC(C)N(CC(N)=O)C(=O)c1cnc(-c2ccc3c(c2)OCO3)s1,71.9
11,CCOc1ccc(NC2CCN(CC(F)(F)F)C2=O)cc1C (stereo unspecified),7.36
12,O=C(c1ccco1)N1CCC(n2nc(-c3ccco3)ccc2=O)CC1,10.8
13,CC(C)NC(=O)NC(C)c1nc(-c2ccccc2)cs1 (stereo unspecified),0.666
14,c1ccc(O[C@@H]2CN(Cc3nccs3)[C@@H]3CCCO[C@@H]32)nc1,-21.3
15,COc1ccc(NC(C)C(=O)N2CCN(c3ncccn3)CC2)cn1 (stereo unspecified),4.94
16,CC(C)N(CCC#N)C(=O)c1cnc(-c2ccc3c(c2)OCO3)s1,46.5
17,Cc1cc(-c2cnc(NC3CCCCC3)nc2-c2ccco2)on1,15
18,CCN(CC)C(=O)c1nnc2ccc(N3CCOCC3)cc2n1,51.7
19,CCS(=O)(=O)N1CCC(CSc2ccccc2)C1 (stereo unspecified),9.93
20,COCCOCC(=O)N1C[C@H]2CC[C@@H]1CN(C1Cc3ccccc3C1)C2,-22.6
21,Cc1cccc(CN2C[C@@H]3CN(C(=O)C4CCOC4)C[C@@H]3C2=O)c1 (stereo partly specified),-8.77
22,COCCN1C[C@@H]2CCCO[C@@H]2[C@H](N(C)Cc2ccco2)C1,-24.6
23,CCc1n[nH]c(C2CN(C(=O)Cn3ccccc3=O)CCO2)n1 (stereo unspecified),-11.9

row,Structure (SMILES),Percent Effect [%]
1,O=C(O)[C@]12CCCN(Cc3cccnc3)[C@@H]1CCN(c1cnccn1)C2,10.4
2,CS(=O)(=O)NCc1cc(-c2cc(F)cc(F)c2)nc(N2CCOCC2)n1,22.5
3,O=C(Nc1nc2c(s1)CN(S(=O)(=O)C1CC1)CC2)c1c(F)cccc1F,-2.3
4,COc1cccc(CN2CCC3(COCc4cnc(N(C)C)nc43)C2)c1 (stereo unspecified),111
5,Cc1cc(C)n(CCN(C)c2ccc(-c3nc(C4CC4)no3)cn2)n1,0.156
6,O=C(C1CC(=O)N(c2ccccc2Br)C1)N1CCCCCC1 (stereo unspecified),-11.4
7,Cc1ccc(C)c(OC2CCN(C(=O)CNc3ccccc3Cl)CC2)c1,73.1
8,Cc1noc(C)c1CN1CC[C@H]2C[C@H](c3ccncn3)O[C@@H]2C1,-14.6
9,O=C(c1cc(-c2ccco2)nc2c(Cl)cccc12)N1CCS(=O)(=O)CC1,-5.09
10,CCOc1ccc2[nH]c(=O)c(CN3CCCC3c3ccccn3)cc2c1 (stereo unspecified),-32.9
11,CC(C)N1Cc2cccc(NCC(=O)N(C)C3CCCCC3)c2C1,81.9
12,CC(C)c1nnc(CN2CCCC3(CC2)CN(C)C(=O)O3)o1 (stereo unspecified),-10.9
13,CCOC(=O)N1CCN(C(=O)c2cc(OCC)c3ccoc3c2)CC1,22.8
14,CCCn1ncc(C(=O)N2CCCC(OCc3ccccn3)C2)c1C (stereo unspecified),-15.6
15,CS(=O)(=O)CC(=O)N1C[C@H]2CCC[C@@]2(COCc2ccncc2)C1,-8.5
16,Cc1cccc2cc(CNCCCN3CCOCC3)c(=O)[nH]c12,-21.5
17,CN(C)C(=O)COC[C@@H]1CC[C@H]2[C@H](CCN2c2ncccn2)O1,-0.596
18,Cc1cnc(N2CCC(c3ccccc3)CC2)nc1-c1ccnn1C,-31.6
19,CN1CCN(C(=O)[C@H]2C[C@@H]3CN(c4ncc(F)cn4)C[C@@H]3N2C)CC1,-4.39
20,CCOc1cc(/C=C/c2ncc(C(=O)O)s2)cc(Br)c1OC,17.1
21,CN(C)C(=O)CN1C[C@@H]2CC[C@H](C1)N(Cc1ccccc1OCCO)C2,-4.8
22,COCC(=O)N1CC[C@@H]2O[C@H](COCc3ccncc3)CC[C@@H]21,-12.9
23,COCCN1CCO[C@@H]2CN(Cc3ccc(C)s3)C[C@@H]2C1,-27.7

row,Structure (SMILES),Percent Effect [%]
1,O=C(N[C@H]1CN[C@H]2CCCO[C@H]21)c1ccno1,-17
2,CC(=O)N1CCCC1c1ccc(-c2c(C)noc2C)cn1 (stereo unspecified),-29.1
3,CNC(=O)N1C[C@H]2N(c3ncccn3)CCC[C@@]2(C(=O)NCC2CC2)C1,-22
4,CN1CCC(c2cc(C(F)(F)F)n3ccnc3n2)CC1,-20.7
5,CCc1ccc(S(=O)(=O)NCC2CCN(c3cnccn3)CC2)s1,56.2
6,CC(=O)N1CC[C@H]2OCC[C@@]2(C(=O)NCCc2ccccn2)C1,-18.1
7,CC(=O)N1CCCc2sc(C(=O)Nc3ccc(C)nc3)nc21,-22.2
8,Cc1cc(C(=O)NCCN2CCC(C)CC2)nn1C(C)(C)C,-8.5
9,COc1cccc(CNC[C@@]2(COc3cccnc3)C[C@@H](O)[C@@H](O)C2)c1,3.65
10,CN(C)c1ccc(CNc2cncc(-n3cccn3)n2)cc1,27.6
11,CSCC[C@@H]1CN2CCC[C@H]2CN1Cc1coc2ccc(Cl)cc2c1=O,-2.59
12,CC(C)c1cc(N2CCC(N)CC2)n2nccc2n1,61.4
13,O=C(c1ccccc1)N1C[C@@H]2CC[C@H](C1)N(S(=O)(=O)c1cccnc1)C2,-34.5
14,COC(=O)c1ccc(NC2CCN(CC(F)(F)F)C2=O)cc1C (stereo unspecified),62.3
15,CCOc1cc(C(=O)n2cc(C)cn2)cc(OCC)c1OCC,53.3
16,CCc1cc(C(=O)N2CCC(c3cc4ncccc4cn3)CC2)no1,-21.6
17,CCN1CC[C@@]2(C(=O)N3CCOCC3)CCN(C(=O)NC)CC[C@@H]12,-31.8
18,O=S1(=O)C[C@@H]2[C@H](C1)N(Cc1cc(Cl)cc(Cl)c1)CCN2CC1CC1,-18.6
19,COC(=O)C(C)(C)NC(=O)c1cc2sc(N(C)C)nc2s1,52.3
20,O=C(Nc1cccnc1)[C@H]1CN(C2CCCC2)C[C@H]2OCC[C@@H]12,-36.1
21,CCOc1cc(F)ccc1NS(=O)(=O)c1cc(C)c(C(=O)O)s1,4.81
22,O=C(c1ccnnc1)N1C[C@H](Oc2cccnc2)[C@H]2OCCC[C@H]21,-7.04
23,Cc1ncc(CNCC(C)O)c2cc(C(=O)c3ccc(Br)cc3)oc12 (stereo unspecified),53.8

row,Structure (SMILES),Percent Effect [%]
1,CO[C@H]1CCN(S(=O)(=O)N(C)C)[C@@H]2CN(Cc3cccnc3)C[C@H]12,12.3
2,O=C(O)[C@]12CCCN(Cc3nccs3)[C@@H]1CCN(c1cnccn1)C2,-14.4
3,CCC(=O)N1CCCCC[C@@H]2[C@@H]1[C@H](c1cccc(F)c1)CN2C,-27
4,CC(=O)N1CCCN(C(=O)NCc2ccc(-c3ccn[nH]3)cc2)CC1,-4.03
5,CS(=O)(=O)N1CC[C@H]2OCC[C@@]2(C(=O)NCc2ccccn2)C1,-5.05
6,COc1ccc(CN2CC[C@H]3CO[C@H](CNC(=O)N(C)C)[C@H]3C2)cc1,-14.2
7,CC(C)CN1CC[C@@H]2[C@@H]1CCN2C(=O)N(C)C,-18.3
8,CCN(Cc1nc2c(cnn2C)c(=O)[nH]1)c1cccc(F)c1,-8.73
9,CC(C)CCN1CCc2cc(C(=O)N(C)C)c(NCC3CC3)nc2CC1,-8.68
10,CC(C)c1cc(CN2CCNCC2)no1,18.9
11,Cc1cnc(N2C[C@@H]3CCN(CC4CC4)C(=O)[C@H]3C2)nc1,-1.64
12,COCCNc1nc2c(c(NCCc3cccs3)n1)CCNCC2,-17.6
13,CCN1CCC(NC(=O)Cc2csc(C(C)(C)C)n2)CC1,-28.7
14,O=C(N[C@@H]1CN(Cc2ccccc2)C[C@@H]2CCCO[C@@H]21)C1CC1,-12.9
15,CNC(=O)[C@H]1C[C@@H]2CN(Cc3csc(C)n3)C[C@@H]2N1S(C)(=O)=O,-33.5
16,CC(=O)N1C[C@@H](F)[C@@H](OCc2nc3ccc(C#N)cc3[nH]2)C1,-28.7
17,COCc1ccc(CNc2cncc(-n3cccn3)n2)cc1,52.2
18,Cc1cc(NCc2cccc(C#N)c2)ccc1C(=O)N(C)C,-4.66
19,CN1CCC(NC(=O)c2cc(F)cc(Cl)c2O)C1=O (stereo unspecified),54
